# In the supplement of paper PMC6555819:
# Columns and labels:
# Assay in all cases: PBM binding z-score (relative to random genomic background probes); higher = stronger binding; sequences stand for … in GC…GCGATTGACAGCGTAGAATGAAGG
# [1] = test system: PPARg:RXRa IVT, anti-PPARg (NR concentration 270 nM, RXRa partner concentration 90 nM)
# Procedure, shortened: (§1)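 Binding buffer was PBS pH 7.4 with 2% milk, 0.02% Triton X-100, 1 mM DTT, 0.2 mg/mL BSA and 0.4 mg/ml salmon testes DNA. In it, ligand-free nuclear receptor dimers were incubated 1 h on custom Agilent 4×180K protein-binding microarrays carrying double-stranded probes. Antibodies against each partner (one per run) detected binding, and z-scores were calculated against random background probes after regression normalization of scanned fluorescence.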
# [2] = test system: PPARg DBDmut:RXRa IVT, anti-PPARg (DBD mutation: PPARg1 K132A/R137A, NR concentration 270 nM, RXRa partner concentration 90 nM)
# Procedure, shortened: as §1
# [3] = test system: PPARg DBDmut IVT, anti-PPARg (DBD mutation: PPARg1 K132A/R137A, NR concentration 270 nM)
# Procedure, shortened: as §1
# [4] = test system: PPARg homodimer (NR concentration 180 nM)
# Procedure, shortened: as §1
# [5] = test system: PXR:RXRa (NR concentration 270 nM, RXRa partner concentration 90 nM)
# Procedure, shortened: as §1
# [6] = test system: PXR homodimer (NR concentration 270 nM)
# Procedure, shortened: as §1
# [7] = test system: RARa:RXR (NR concentration 270 nM, RXRa partner concentration 90 nM)
# Procedure, shortened: as §1
# [8] = test system: RARa homodimer (NR concentration 270 nM)
# Procedure, shortened: as §1
# [9] = test system: RARb:RXRa (NR concentration 270 nM, RXRa partner concentration 90 nM)
# Procedure, shortened: as §1
# [10] = test system: RARb homodimer (NR concentration 270 nM)
# Procedure, shortened: as §1
Sequence,PBM binding z-score [1],PBM binding z-score [2],PBM binding z-score [3],PBM binding z-score [4],PBM binding z-score [5],PBM binding z-score [6],PBM binding z-score [7],PBM binding z-score [8],PBM binding z-score [9],PBM binding z-score [10]
CGTACAAGGTCAAAGGTCAGTGAAGAGATGACGG,7.09,2.61,3.6,5.49,7.22,2.17,9.15,4.68,5.95,5.35
AGTCAAAGTTCAGGACGAGGTAACGTTAAGCACG,1.92,0.603,0.235,2.35,3.11,1.65,2.78,0.838,4.3,3.3
CCTACTGGGCCGTTCAGAGGTCATTGATCATATG,2.34,-0.522,-0.314,1.94,4.75,2.25,4.52,0.491,2.7,3.78
CGAACTAGGTCATCCAGGACCGTGAATACATTGA,8.09,1.32,0.732,1.83,1.34,-0.0905,1.84,0.294,3.6,2.57
ATCTCTAGGTTAAGATAGTTCAGTGAATGCAAAT,3.25,1.33,1.32,1.36,3.05,0.756,1.53,2.08,2.01,1.9
ACTCGGTGGACAAAGGTCAGAGCTACGCCAGTGA,3.04,-0.478,-0.742,2,3.37,-0.0874,4.02,0.366,3.96,4.06
CGTCCAAGGTCATTGGAGGTCAGTGAAGACAGAT,4.79,0.319,-0.697,5.59,7.17,8.63,6.25,2.43,5.56,5.54
CCTACTGGGCCATTCAGAGGTCAATGATCATATG,4.62,0.0847,-0.339,1.92,3.89,0.827,3.93,0.374,3.42,4.28
AGAATGAGGTTAAACGTAGATCAGGGAAGAAAGT,3.75,1.56,1.02,1.3,1.73,0.319,2.69,0.469,2.23,1.19
CGTCAAAGTCCAAGGTAACGTAACAGAAAGCAGC,0.33,0.185,0.896,0.652,-0.079,0.233,0.165,0.428,1.52,0.655
TCTTGTAGGTCAATAGAGGTTAAGAAAGTGCGCT,7.76,2.66,2.4,2.69,5.67,0.719,4.2,1.13,4.09,3.81
ATCGAAAGGTCGACGCGGTGAGTATACACCGTTT,1.36,0.788,0.177,1.39,2.07,-0.368,3,0.192,3.72,2.45
CCTGCGAGGTCATGGTCAGCTAATCTACAGTATG,4.21,2.09,1.64,4.94,5.39,1.06,5.88,1.08,5.01,4.02
GTTACAGGGTCAAGGCCAGAGTACGCGTATTGAT,4.35,0.698,0.735,2.94,3.92,0.672,4.89,0.693,4.52,4.1
CATACAGGGTCGGCTAGGCCAGAGTAGGGACGGC,0.00635,-0.399,-0.0958,-0.0997,-0.0911,-0.146,0.408,-0.15,1.13,0.799
GCTAGTTGGTCAGTAAAATGTCACACACCGGTCG,0.672,0.0763,-0.339,1.21,-0.0576,0.0723,0.0348,0.262,0.995,1.43
AGTCAAAGTTCAGGACGACGTAACGTAAAGCACG,1.54,0.437,-0.388,1.53,2.18,0.785,1.86,0.264,3.92,2.77
CCTACTGGACCAAGGTCATTGATCAGTCAAAGCA,2.23,0.0744,0.144,2.59,3.88,1.96,3.91,0.91,3.23,3.4
CGTCCAAGGTCAAAGGTCAATGAAGAGATGACGG,6.01,0.925,0.0116,3.92,7.05,1.95,8.9,1.95,6.08,5.56
ATCGAAAGGTCGAAGGTGAGCATACCCACCCGAA,2.39,0.377,0.499,1.46,3.16,0.092,4.44,0.708,3.86,3.01
CCTACTGGGCCAAAGAGGTCATTGATGCCGATAA,4.34,-0.355,-0.682,1.81,4.81,4.26,4.39,0.256,3.07,3.65
CACACTAGGTCACAGAGGTCAAAGTCCGTGCGTA,8.44,0.528,2.16,4.86,6.73,12,7.59,3.69,5.36,5.86
TATAAAGGGTCAAAGGCCAGAGTACGAATGTCGA,4.93,2.86,2.33,3.29,4.36,0.699,5.99,1.64,5.27,4.32
